Assay results: PubChem BioAssay (EPA / NIEHS)
Where “and” joins values, the source holds several entries; their conditions need not be identical. Equal values may be shown once. Inconclusive results are not listed. Calls of active or inactive are those of the source. How the source made its calls, unless noted: active means hit-call score of the fitted dose curve at least 0.9, where 1 is the maximum; inactive means score below 0.9.

How the values were obtained:
[1] = CCTE_Deisenroth_5AR_NBTE_donor: CCTE's 5alpha-reductase NanoBRET Target Engagement Assay […], Deisenroth Lab (AID 2284319); details: actives raise or lower the signal
Method in brief: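 Donor NanoLuc luminescence at 460-20 nm is the read-out, serving artifact detection. Transiently expressed SRD5A2-NanoLuc in HEK293T; 5 h total chemical exposure, testosterone tracer added for the final 2 h; fitting bidirectional relative to DMSO baseline.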

[2] = CCTE_Deisenroth_5AR_NBTE_acceptor: CCTE's 5alpha-reductase NanoBRET Target Engagement Assay - Autofluorescence Screen, Deisenroth Lab (AID 2284321); details: actives raise or lower the signal;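 further: compound fluorescence in the acceptor channel under 460 nm excitation flags autofluorescence artifacts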
Method in brief: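 Autofluorescence check: ToxCast chemicals, nominal 100 uM, excitation 460 nm, n=3 runs. Acceptor fluorescence endpoint, bidirectional fit relative to DMSO. Parent assay in HEK293T, 5 h post-dose.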

[3] = system: SRD5A2 (gene 6716); test: CCTE_Deisenroth_5AR_NBTE_ratio: CCTE's 5alpha-reductase NanoBRET Target Engagement Assay - Ratio, Deisenroth Lab (AID 2284322); details: actives raise or lower the signal
Method in brief: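 HEK293T cells transiently expressing an SRD5A2-NanoLuc fusion (20 h post-transfection) were exposed to test chemical (10 nM - 29.9 uM, 8 points) for 3 h, then testosterone tracer for a further 2 h. Acceptor/donor BRET ratio was fitted bidirectionally against DMSO baseline.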

[4] = system: IYD (gene 389434); test: CCTE_GLTED_hIYD: CCTE's human Iodotyrosine Deiodinase (xIYD) Inhibition Assay, Great Lakes Toxicology and Ecology Division (GLTED) Lab (AID 2284317; active means hit-call score of the fitted dose curve at least 0.9, where 1 is the maximum;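 further: cell-free human IYD enzyme made in baculovirus insect cells; iodide freed from monoiodotyrosine measured by cerium arsenite color change at 420 nm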)
Method in brief: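 In the IYD assay, iodide released from MIT by insect-cell-expressed human enzyme was quantified after 3 h via Sandell-Kolthoff rate at 420 nm, with plate-wise normalization to MNT and solvent controls.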

[5] = read-out: CD69, CD69 (gene 969); test: BSK_LPS_CD69: BioMAP Diversity Plus: LPS Assay for CD69 Biomarker Activity (AID 2284303); details: primary human HUVEC with PBMC
Method in brief: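 CD69 surface levels were read by ELISA after 24 h chemical treatment of an LPS-stimulated HUVEC plus PBMC co-culture; positive-direction fit against DMSO vehicle.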

[6] = IUF_NPC2c_oligodendrocyte_migration_120hr: Leibniz Research Institute for Environmental Medicine (IUF) 120-hour Neural Progenitor Cell Migration Assay for Oligodendrocyte Migration (NPC2c) (AID 2284297);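 further: O4-positive oligodendrocyte migration distance divided by radial glia migration distance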
Method in brief: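 hNPC spheres (GW 16-19 cortex), PDL/laminin, DMEM/F12 3:1 + 1% N2, 37C. Dosing day 0–5, half feed day 3, DMSO ≤0.1%. Fixed 120 h; O4 ICC + Hoechst, HCI. Readout: mean oligodendrocyte distance from sphere edge / radial glia distance.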

[7] = IUF_NPC2a_radial_glia_migration_120hr: Leibniz Research Institute for Environmental Medicine (IUF) 120-hour Neural Progenitor Cell Migration Assay for Radial Glia Migration (NPC2a) (AID 2284298)
Method in brief: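 Hoechst-stained nuclei imaged at 120 h; algorithm maps sphere core by densest nuclei, sets migration edge at density threshold, gives radial glia migration distance (um) per well vs DMSO. hNPC spheres (0.3 mm), PDL/laminin, DMEM/F12 3:1 + 1% N2.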

[8] = IUF_NPC2a_radial_glia_migration_72hr: Leibniz Research Institute for Environmental Medicine (IUF) 72-hour Neural Progenitor Cell Migration Assay for Radial Glia Migration (NPC2a) (AID 2284299)
Method in brief: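 Radial glia migration (µm, sphere core edge to migration front, four directions averaged) from brightfield images at 72 h; hNPC spheres differentiating on PDL/laminin in N2 medium, compound exposure at 7 concentrations from plating.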

[9] = IUF_NPC2b_neuronal_migration_120hr: Leibniz Research Institute for Environmental Medicine (IUF) 120-hour Neural Progenitor Cell Migration Assay for Neuron Migration (NPC2b) (AID 2284300)
Method in brief: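 hNPC spheres, PDL/laminin, DMEM:F12 3:1 + 1% N2, 37C/5% CO2; 7 concentrations + solvent control (DMSO ≤0.1%), 5 d exposure, half-feed day 3. Fix 120 h, TUBB3 ICC, HCI: mean neuron migration distance ÷ glia distance.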

[10] = IUF_NPC3_neuronal_differentiation_120hr: Leibniz Research Institute for Environmental Medicine (IUF) 120-hour Neuronal Differentiation Assay (NPC3) (AID 2284301)
Method in brief: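 hNPC spheres, PDL/laminin, DMEM/F12 3:1 + 1% N2, 37C, 5% CO2; 7 concentrations + solvent control, 5 d exposure, half-change day 3. Fix 120 h; TUBB3/Hoechst ICC, CNN neuron calling; % neurons vs nuclei, DMSO-normalized.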

[11] = IUF_NPC4_neurite_length_120hr: Leibniz Research Institute for Environmental Medicine (IUF) 120-hour Neuronal Morphology Assay for Neurite Length (NPC4) (AID 2284302)
Method in brief: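 hNPC spheres (0.3 mm, fetal brain GW 16-19) on PDL/laminin, DMEM:F12 3:1 + 1% N2, 37C 5% CO2; 7 concs + solvent control, day 0-5, half medium change d3; fix 120 h, TUBB3 ICC, mean neurite length um vs DMSO.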

[12] = IUF_NPC5_oligodendrocyte_differentiation_120hr: Leibniz Research Institute for Environmental Medicine (IUF) 120-hour Oligodendrocyte Differentiation Assay (NPC5) (AID 2284304; active means hit-call score of the fitted dose curve at least 0.9, where 1 is the maximum;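 further: primary human fetal neural progenitor spheres plated to migrate and differentiate; share of O4-positive cells among Hoechst nuclei found by CNN image analysis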)
Method in brief: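 hNPC spheres, fetal cortex GW 16-19; PDL/laminin, DMEM:F12 3:1 + 1% N2, 37C/5% CO2; 7 concentrations + solvent control, 5 d exposure, half-change day 3. Readout: %O4+ of Hoechst+ nuclei in migration area, CNN classification; DMSO baseline.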

[13] = IUF_NPC4_neurite_area_120hr: Leibniz Research Institute for Environmental Medicine (IUF) 120-hour Neuronal Morphology Assay for Neurite Area (NPC4) (AID 2284305; active means hit-call score of the fitted dose curve at least 0.9, where 1 is the maximum)
Method in brief: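 hNPC spheres on PDL/laminin, N2 medium, 37C/5% CO2; dosed day 0, half-medium refresh day 3; fixed 120 h; TUBB3/Hoechst ICC, high-content imaging; neurite area = mean pixels per neuron (nuclei excluded); DMSO baseline, max 0.1%.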

[14] = IUF_NPC2-5_cytotoxicity_72hr: Cytotoxicity Assessment at 72 hours in the Leibniz Research Institute for Environmental Medicine (IUF) Neural Progenitor Cell Migration and Differentiation Assay for Cytotoxicity (NPC2-5) (AID 2284306; active means hit-call score of the fitted dose curve at least 0.9, where 1 is the maximum;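 further: LDH release into supernatant measured by resorufin fluorescence marking membrane damage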)
Method in brief: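 hNPC spheres (0.3 mm), PDL/laminin, DMEM/F12 3:1 + 1% N2; cpd from d0, 7 concs + SC, DMSO max 0.1%; half-medium refresh d3. Readout: supernatant LDH via resorufin fluorescence (RFU), 72 h; gain-of-signal fit.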

[15] = IUF_NPC2-5_cytotoxicity_120hr: Cytotoxicity Assessment at 120 hours in the Leibniz Research Institute for Environmental Medicine (IUF) Neural Progenitor Cell Migration and Differentiation Assay (NPC2-5) (AID 2284307; active means hit-call score of the fitted dose curve at least 0.9, where 1 is the maximum)
Method in brief: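 hNPC spheres on PDL/laminin, N2 medium, 37C; 7 concs + solvent control, DMSO ≤0.1%; 5-day exposure, half medium changed day 3. LDH in supernatant at 120 h, resazurin→resorufin fluorescence, gain-of-signal.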

[16] = IUF_NPC2-5_cell_number_120hr: Cell Number Assessment at 120 hours in the Leibniz Research Institute for Environmental Medicine (IUF) Neural Progenitor Cell Migration and Differentiation Assay (NPC2-5) (AID 2284308);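 further: count of Hoechst-stained nuclei in migration zone around plated human neural progenitor spheres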
Method in brief: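 Hoechst-stained nuclei within the migration area were counted by automated high content imaging after 120 h. Single hNPC spheres differentiated on poly-D-lysine/laminin in DMEM/F12 (3:1) with 1% N2, compound present throughout, DMSO ≤0.1%.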

[17] = IUF_NPC2-5_viability_120hr: Viability Assessment at 120 hours in the Leibniz Research Institute for Environmental Medicine (IUF) Neural Progenitor Cell Migration and Differentiation Assay (NPC2-5) (AID 2284312)
Method in brief: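 Human fetal neural progenitor spheres (0.3 mm) plated on poly-D-lysine/laminin in N2 differentiation medium, exposed 120 h with half-medium refresh at day 3. Viability by alamar blue resazurin fluorescence; 7 concentrations, DMSO max 0.1%.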

[18] = CCTE_Mundy_HCI_iCellGluta_NOG_NeuriteLength: CCTE's Neurite Outgrowth Assay in iCellGluta cells for Neurite Length, Mundy Lab (AID 2284318; active means hit-call score of the fitted dose curve at least 0.9, where 1 is the maximum)
Method in brief: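 Automated high-content imaging of betaIII-tubulin (Alexa Fluor-488) and Hoechst-stained cells gave neurite length, normalized to the DMSO baseline.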

[19] = system: TTR (gene 7276); test: CCTE_GLTED_hTTR_0.5uM: CCTE's human Transthyretin (hTTR) Inhibition Assay, with 0.5uM TTR, Great Lakes Toxicology and Ecology Division (GLTED) Lab (AID 2284320)
Method in brief: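 Probe (ANSA) displacement from 0.5 uM human transthyretin was followed by fluorescence (ex 380, em 475) after a 2 h incubation with chemical. Activity was scored as signal loss and fitted positively relative to DMSO.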

For `O=S(=O)(O)c1ccc(N=Nc2c(O)ccc3ccccc23)cc1`, which AC50 [1] is on record?
The AC50 was 13.3 µM (active).

What about the outcome [2] of the same molecule?
The outcome was “inactive”.

And the AC50 [3]?
The AC50 was 26.6 µM (active).

Which outcome [4] does the source give for `O=C(Nc1ccccc1)c1cc(Cl)ccc1O` here?
The outcome was “inactive”.

With `CN(C)c1ccc2nc3ccc(=[N+](C)C)cc-3sc2c1` as the molecule, how does the AC50 [4] read?
The AC50 was 2.73 µM (active).

What about the outcome [1] of the same molecule?
The outcome was “inactive”.

And the AC50 [2]?
Its AC50 is 10 µM (active).

What about the AC50 [3] of the same molecule?
Its AC50 is 2.95 µM (active).

With `c1ccc(Nc2cccc3ccccc23)cc1` as the molecule, how does the AC50 [5] read?
The AC50 was 36.5 µM (active) and 20 µM (active).

For `Nc1nc(N)nc(-c2ccccc2)n1`, which outcome [5] is on record?
Its outcome is “inactive”.

For `Cc1c(C(=O)c2c[nH]n(C)c2=O)ccc(S(C)(=O)=O)c1C1=NOCC1`, which outcome [6] is on record?
The outcome was “inactive”.

And the outcome [7]?
Its outcome is “inactive”.

What about the outcome [8] of the same molecule?
Its outcome is “inactive”.

And the outcome [9]?
The outcome was “inactive”.

What about the outcome [10] of the same molecule?
The outcome was “inactive”.

What about the outcome [11] of the same molecule?
Its outcome is “inactive”.

What about the outcome [12] of the same molecule?
Its outcome is “inactive”.

What about the outcome [13] of the same molecule?
The outcome was “inactive”.

And the outcome [14]?
Its outcome is “inactive”.

And the outcome [15]?
The outcome was “inactive”.

What about the outcome [16] of the same molecule?
Its outcome is “inactive”.

And the outcome [17]?
The outcome was “inactive”.

And the outcome [18]?
The outcome was “inactive”.

Which outcome [5] does the source give for `CC(CCC(=O)O)(c1ccc(O)cc1)c1ccc(O)cc1` here?
The outcome was “inactive”.

Which outcome [1] does the source give for `O=C(O)CCC(=O)O` here?
Its outcome is “inactive”.

What about the outcome [2] of the same molecule?
The outcome was “inactive”.

What about the outcome [3] of the same molecule?
The outcome was “inactive”.

Which results are given for `C=C[C@@]1(C)CC(=O)[C@]2(O)[C@@]3(C)[C@@H](O)CCC(C)(C)[C@@H]3[C@H](O)[C@H](OC(C)=O)[C@@]2(C)O1`?
AC50 [1]: 9.91 µM (active); outcome [2]: inactive; outcome [3]: inactive

With `Oc1ccccc1Cc1ccccc1O` as the molecule, how does the outcome [5] read?
Its outcome is “inactive”.

For `CCCC(C)C(=O)OCC` (centres undefined), which outcome [5] is on record?
Its outcome is “inactive”.

For `CCCCCCCCCCCCCCCCCCOS(=O)(=O)O`, which AC50 [4] is on record?
Its AC50 is 19.5 µM (active).

Which results are given for `CCCCCCCCCCCCCC(=O)OC(C)C`?
outcome [1]: inactive; outcome [2]: inactive; outcome [3]: inactive

With `O=C(O)C(F)(F)C(F)(F)C(F)(F)C(F)(F)C(=O)O` as the molecule, how does the outcome [5] read?
The outcome was “inactive”.

And the AC50 [19]?
The AC50 was 5.53 µM (active).

For `Oc1ccc(-c2ccccc2)c(Cl)c1`, which outcome [1] is on record?
The outcome was “inactive”.

And the outcome [2]?
Its outcome is “inactive”.

And the outcome [3]?
The outcome was “inactive”.

Which results are given for `CC(C)(C)NC(=O)[C@H]1CC[C@H]2[C@@H]3CC[C@H]4NC(=O)C=C[C@]4(C)[C@H]3CC[C@]12C`?
outcome [1]: inactive; outcome [2]: inactive; AC50 [3]: 0.00734 µM (active)
